Test results reported in publication PMC4552634, “A New Set of Chemical Starting Points with Plasmodium falciparum Transmission-Blocking Potential for Antimalarial Drug Discovery” (PLoS ONE, 2015).
Screen size: about 13,000 compounds; about 3,200 (25%) showed an effect of 50% or more. Some of the results follow.

system: P. falciparum stage V gametocytes; set-up: BacTiter-Glo ATP luminescence viability of purified stage V gametocytes in 384-well plates, per cent inhibition versus DMSO; details: 48 h, 5 µM; inhibitor

SMILES | % Inhibition
COc1ccccc1CCC(C)(C)NC(=O)CC(CCc1ccccc1)Nc1ccc(C#N)c2ccccc12 (stereo not drawn) [TCMDC-132307] | 13.06%
CN1CCN(C(C(=O)NCc2cc(Cl)cc(Cl)c2)c2ccc(Nc3cccc(C(F)(F)F)c3)cc2)CC1 (stereo not drawn) [TCMDC-134698] | -89.62%
CCOc1cc(Cc2cnc(N)nc2N)cc(OCC)c1OCCCCC(=O)OC [TCMDC-137176] | -10.63%
COc1cc2c(Nc3ccc(NC(=O)c4ccccc4)cc3)ncnc2cc1OCCCN1CCOCC1 [TCMDC-125873] | -52.63%
O=C(/C=C/c1ccc(Cl)c(Cl)c1)NCCCCCN1CCCN(C(=S)Nc2ccc(Cl)c(Cl)c2)CC1 [TCMDC-135896] | -3.43%
CCCCCCCN(Cc1ccc(OC(C)(C)C(=O)OCC)cc1)C(=O)Cc1ccc(F)cc1F [TCMDC-131920] | 13.51%
COc1ccc(Nc2ncc(Cl)c(Nc3cccnc3C(N)=O)n2)cc1N1CCN(C)CC1 [TCMDC-134163] | 97.54%
Cc1ccc2[nH]c3ccccc3c(=O)c2c1 [TCMDC-123947] | 19.38%
N#Cc1ccc2c(c1)CCN(CCC1CCC(NC(=O)/C=C/c3nc4ccccc4s3)CC1)CC2 (stereo not drawn) [TCMDC-139686] | -32.82%
O=C1OC(c2ccccc2)(c2ccccc2)CN1CC1CCN(Cc2ccc(O)c(Cl)c2)CC1 [TCMDC-136312] | 3.668%
CS(=O)(=O)Nc1ccc2[nH]cc(C3CCN(CC4CCC(NC(=O)/C=C/c5ccccc5Cl)CC4)CC3)c2c1 (stereo not drawn) [TCMDC-139887] | 39.39%
COc1cc2nc(N(C)Cc3cccc(I)c3)nc(N)c2cc1OC [TCMDC-131898] | -39.77%
Oc1cccc(-c2nc(-c3ccccc3)c(-c3ccc4oc5ccc(-c6[nH]c(-c7cccc(O)c7)nc6-c6ccccc6)cc5c4c3)[nH]2)c1 [TCMDC-124223] | 14.59%
CC(=O)Nc1cccc(C(=O)Nc2ccc(-c3cccc(-c4nc5ccc(C(F)(F)F)cc5[nH]4)c3)cc2)c1 [TCMDC-132140] | -29.21%
CC(C)c1ccc(NC(=O)NCC2CCCN(CCCCCNC(=O)/C=C/c3ccc(Cl)c(Cl)c3)C2)cc1 (stereo not drawn) [TCMDC-139519] | 58.09%
COc1ccccc1C(=O)N1CCN(Cc2cccs2)CC1 [TCMDC-139297] | 0.2209%
Cc1nc(-c2ccc(-c3ccc(NC(=O)Nc4ccc(I)c(OCCN(C)C)c4)cc3)c(C)c2)no1 [TCMDC-139107] | -54.47%
Cc1nc(C)c(-c2ccc(Oc3ccc(OC(F)(F)F)cc3)cc2)c(OC(=O)c2ccccc2)c1Cl [TCMDC-137380] | 76.96%
COc1ccc(CN2CCCN(Cc3cccc(C(=O)Nc4ccc(C(C)(C)C)cc4)c3)CC2)cc1 [TCMDC-135986] | 5.589%
COc1ccc(Nc2cc(C)nc(Nc3ccc(NC(C)=O)cc3)n2)cc1 [TCMDC-124979] | -41.12%
CCC(C)c1ccc(NC(=O)c2ccc(S(=O)(=O)Nc3ccc(OC)c(N4CCN(CC5CC5)CC4)c3)cc2)cc1 (stereo not drawn) [TCMDC-136299] | -16.95%
Cn1ccc(-c2cccc(Nc3ccnc4cc(-c5nccs5)ccc34)c2)n1 [TCMDC-138336] | 105.5%
COc1ccc(CN(C)Cc2cc(C(C)C)c(C)cc2O)cc1F [TCMDC-124597] | -22.84%

SMILES | % Inhibition
Nc1nc(N)c2c(ccc3c2ccn3C2CCCCC2)n1 [TCMDC-137871] | 105.4%
CCN1CCN(Cc2ccc(NC(=O)c3cc4ccc5cccnc5c4[nH]3)cc2)CC1 [TCMDC-125281] | 19.87%
COc1ccc(NC(=O)/C=C/c2ccccc2Cl)cc1OCCN1CCC(N2CCCCC2)CC1 [TCMDC-140698] | -6.505%
COc1ccc(-c2ccc(NC(=O)c3ccc(C#N)cc3)cc2)cc1CNC(C)C [TCMDC-132518] | 25.16%
COc1ccc(Nc2nccc(N3CCC(NC(=O)Nc4ccc5c(c4)OCO5)C3)n2)cc1 (stereo not drawn) [TCMDC-133617] | -60.34%
CN(C)c1ccc(CN2CCC(CNC(=O)c3cc(-c4ccccc4F)cs3)C2)cc1.O=C(O)C(F)(F)F (stereo not drawn) [TCMDC-134453] | 72.61%
COc1cc2nc(-c3ccc(Br)cc3)cc(N)c2cc1OC [TCMDC-138933] | 106.9%
O=C(/C=C/c1ccc(Cl)c(Cl)c1)N1CCC(CN2CCC(c3c[nH]c4ccccc34)C(O)C2)CC1 (stereo not drawn) [TCMDC-139825] | -12.75%
CC(=O)c1cccc(NC(=O)C2c3ccccc3C(=O)N(CC(C)C)C2c2cccs2)c1 (stereo not drawn) [TCMDC-124756] | 54.72%
COc1ccc(NS(=O)(=O)c2ccc(Oc3nc(C)nc4sc5c(c34)CCCC5)cc2)cc1 [TCMDC-124337] | 4.693%
CC(=O)Nc1ccc(OCCN(Cc2ccccc2OC(F)(F)F)c2ccc(C(F)(F)F)c(C#N)c2)c(Cl)c1 [TCMDC-132792] | 45.86%
O=C(Nc1cn(-c2ccc(OCc3cccc(F)c3)c(Cl)c2)c2ncncc12)c1ccncc1 [TCMDC-135377] | -11.19%
COc1ccc(N2CCN(CCCCNC(=O)c3ccc(NC(=O)c4ccc(C(F)(F)F)cc4)cc3)CC2)c(OC)c1 [TCMDC-138132] | -49.13%
O=C(c1ccc(Cl)cc1Cl)N1CCCC(C(F)(F)F)C1 (stereo not drawn) [TCMDC-123721] | 22.72%
CCCC(=O)Nc1ccc(Nc2nc(C)cc(N3CCCC3)n2)cc1 [TCMDC-124718] | -11.42%
CC(C)(C)c1ccc(OC(=O)c2ccc(NC(=O)N[C@@H](Cc3ccc(O)cc3)C(=O)NC3CCN(Cc4ccc(O)cc4)C3)cc2)cc1 (stereo partly drawn) [TCMDC-135359] | 23.01%
NC1=NC(c2ccccc2)(c2ccccc2)C(=O)N1C1CCCCC1 [TCMDC-136761] | -44.85%
CCN(CC)CCN(Cc1ccc(-c2ccc(C(F)(F)F)cc2)cc1)C(=O)Cn1c(CCc2cccc(F)c2F)cc(=O)c(C)c1C [TCMDC-141148] | 40.01%
CCCCCCn1c(Sc2ccc(C#N)c([N+](=O)[O-])c2)nnc1-c1cc(OC)cc(OC)c1 [TCMDC-135589] | 37.66%
CC(C)(C(=O)NCCC1CCN(CCCCCNC(=O)/C=C/c2ccc(Cl)c(Cl)c2)CC1)c1ccc(Cl)cc1 [TCMDC-140002] | 52.94%
c1ccc(CNCc2cccc(-c3ccc(-c4nc5ccccc5[nH]4)cc3)c2)cc1 [TCMDC-132700] | 26.72%
CN(C)CCCOc1ccc(CN2CC[C@H](NC(=O)c3ccc(Cl)c(Cl)c3)C2)c2ccccc12 [TCMDC-140267] | 76.67%
